# Assay results reported in PubChem BioAssay AID1159580 (chemical genetic matrix, 2015).
# “And” between values parts separate entries of the source, which are not always exact repeats. Equal entries are not always repeated. The campaign covered roughly 5,500 compounds. About 2,000 (36%) were called active. Roughly 18% stayed inconclusive and do not appear here. The list shows a part of the results. Unmarked numbers belong to inactive results. No stated cut-off is given here; in the data, active means normalized growth mostly below about 0.91 (no sharp cut-off); inconclusive means no clear call, values can overlap the other calls; inactive means mostly above about 0.92.
# Test: chemical genetic growth profiling, strain panel (AID 1159580);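 further: tested at 20 µM; growth read once vehicle control cultures reached saturation at 30 °C; 1 = growth at the plate median or of vehicle wells; lower values mean less growth of the strain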
# Conditions: S. cerevisiae deletion strains, growth OD
structure (smiles),measurement,setting,value
Cc1cccc(N(C)C(=S)Oc2ccc3ccccc3c2)c1,normalized growth,"locus YAL013W, strain DEP1, active compounds read low",0.968
same,normalized growth,"locus YAL021C, strain ccr4, active compounds read low",0.952
same,normalized growth,"locus YAL026C, strain drs2, active compounds read low",0.995
same,normalized growth,"locus YAL030W, strain snc1, active compounds read low",0.996
same,normalized growth,"locus YBL061C, strain skt5, active compounds read low",0.994
same,normalized growth,"locus YBR009C, strain hhf1, active compounds read low",1.02
same,normalized growth,"locus YBR021W, strain FUR4, active compounds read low",0.964
same,normalized growth,"locus YBR023C, strain chs3, active compounds read low",0.981
same,normalized growth,"locus YBR171W, strain sec66, active compounds read low",0.985
same,normalized growth,"locus YBR229C, strain ROT2, active compounds read low",0.943
same,normalized growth,"locus YBR231C, strain swc5, active compounds read low",0.973
same,normalized growth,"locus YBR279W, strain paf1, active compounds read low",1.01
same,normalized growth,"locus YCL011C, strain gbp2, active compounds read low",1
same,normalized growth,"locus YCL016C, strain dcc1, active compounds read low",0.986
same,normalized growth,"locus YCL029C, strain bik1, active compounds read low",0.967
same,normalized growth,"locus YCL069W, strain vba3, active compounds read low",0.989
same,normalized growth,"locus YCR088W, strain abp1, active compounds read low",0.995
same,normalized growth,"locus YDL005C, strain med2, active compounds read low",0.998
same,normalized growth,"locus YDL035C, strain GPR1, active compounds read low",0.979
same,normalized growth,"locus YDL040C, strain nat1, active compounds read low",1.01
same,normalized growth,"locus YDL074C, strain BRE1, active compounds read low",0.948
same,normalized growth,"locus YDL101C, strain DUN1, active compounds read low",0.979
same,normalized growth,"locus YDL134C, strain PPH21, active compounds read low",0.992
same,normalized growth,"locus YDL185W, strain tfp1, active compounds read low",0.915
same,normalized growth,"locus YDL192W, strain arf1, active compounds read low",0.976
same,normalized growth,"locus YDR001C, strain nth1, active compounds read low",0.99
same,normalized growth,"locus YDR069C, strain doa4, active compounds read low",0.985
same,normalized growth,"locus YDR101C, strain arx1, active compounds read low",0.978
same,normalized growth,"locus YDR137W, strain rgp1, active compounds read low",1.33 [resistant] (active)
same,normalized growth,"locus YDR150W, strain NUM1, active compounds read low",0.971
same,normalized growth,"locus YDR159W, strain sac3, active compounds read low",0.935
same,normalized growth,"locus YDR162C, strain NBP2, active compounds read low",1.01
same,normalized growth,"locus YDR195W, strain ref2",0.967
same,normalized growth,"locus YDR297W, strain sur2, active compounds read low",0.984
same,normalized growth,"locus YDR318W, strain mcm21, active compounds read low",0.982
same,normalized growth,"locus YDR334W, strain swr1, active compounds read low",1.04
same,normalized growth,"locus YDR335W, strain msn5, active compounds read low",1.01
same,normalized growth,"locus YDR388W, active compounds read low",0.99
same,normalized growth,"locus YDR392W, strain spt3, active compounds read low",0.894
same,normalized growth,"locus YDR502C, strain sam2, active compounds read low",0.983
same,normalized growth,"locus YEL003W, strain gim4, active compounds read low",1
same,normalized growth,"locus YEL037C, strain rad23, active compounds read low",0.99
same,normalized growth,"locus YEL061C, strain CIN8 (second series), active compounds read low",0.989
same,normalized growth,"locus YEL061C, strain CIN8, active compounds read low",0.987
same,normalized growth,"locus YER015W, strain faa2, active compounds read low",0.991
same,normalized growth,"locus YER016W, strain bim1, active compounds read low",0.993
same,normalized growth,"locus YER110C, active compounds read low",0.983
same,normalized growth,"locus YER111C, strain swi4, active compounds read low",1.01
same,normalized growth,"locus YER155C, strain BEM2 (second series), active compounds read low",1.02
same,normalized growth,"locus YER155C, strain BEM2, active compounds read low",0.979
same,normalized growth,"locus YER167W, strain BCK2, active compounds read low",0.976
same,normalized growth,"locus YFR010W, strain ubp6, active compounds read low",1.01
same,normalized growth,"locus YGL078C, strain dbp3, active compounds read low",0.98
same,normalized growth,"locus YGL086W, strain mad1, active compounds read low",0.962
same,normalized growth,"locus YGL167C, strain pmr1, active compounds read low",0.984
same,normalized growth,"locus YGL173C, strain kem1, active compounds read low",0.985
same,normalized growth,"locus YGL227W, strain vid30, active compounds read low",1.02
same,normalized growth,"locus YGL240W, strain doc1, active compounds read low",0.951
same,normalized growth,"locus YGL248W, strain PDE1, active compounds read low",0.974
same,normalized growth,"locus YGL253W, strain hxk2, active compounds read low",0.986
same,normalized growth,"locus YGR078C, strain PAC10, active compounds read low",0.979
same,normalized growth,"locus YGR135W, strain pre9, active compounds read low",0.997
same,normalized growth,"locus YGR252W, strain gcn5, active compounds read low",1.02
same,normalized growth,"locus YHR013C, strain ard1, active compounds read low",1
same,normalized growth,"locus YHR027C, strain rpn1, active compounds read low",0.989
same,normalized growth,"locus YHR030C, strain SLT2, active compounds read low",0.986 and 0.935
same,normalized growth,"locus YHR079C, strain IRE1 (second series), active compounds read low",0.984
same,normalized growth,"locus YHR079C, strain IRE1, active compounds read low",0.941
same,normalized growth,"locus YHR094C, strain hxt1, active compounds read low",0.981
same,normalized growth,"locus YHR129C, strain ARP1, active compounds read low",0.969
same,normalized growth,"locus YHR142W, strain chs7, active compounds read low",1
same,normalized growth,"locus YHR200W, strain rpn10, active compounds read low",0.961
same,normalized growth,"locus YIL066C, strain RNR3, active compounds read low",0.958
same,normalized growth,"locus YIL073C, strain SPO22, active compounds read low",0.964
same,normalized growth,"locus YIL125W, strain kgd1, active compounds read low",0.981
same,normalized growth,"locus YIR030C, strain dcg1, active compounds read low",0.966
same,normalized growth,"locus YJL092W, strain hpr5, active compounds read low",0.99
same,normalized growth,"locus YJL095W, strain BCK1 (second series), active compounds read low",0.993
same,normalized growth,"locus YJL095W, strain BCK1, active compounds read low",0.993 and 0.928
same,normalized growth,"locus YJL115W, strain asf1, active compounds read low",1
same,normalized growth,"locus YJL129C, strain trk1, active compounds read low",0.922
same,normalized growth,"locus YJL134W, strain LCB3, active compounds read low",0.989
same,normalized growth,"locus YJL154C, strain vps35, active compounds read low",0.998
same,normalized growth,"locus YJL164C, strain tpk1, active compounds read low",0.997
same,normalized growth,"locus YJL166W, strain qcr8, active compounds read low",0.99
same,normalized growth,"locus YJL168C, strain set2, active compounds read low",0.984
same,normalized growth,"locus YJL187C, strain SWE1 (second series), active compounds read low",0.974
same,normalized growth,"locus YJR043C, strain POL32, active compounds read low",0.997
same,normalized growth,"locus YJR066W, strain TOR1, active compounds read low",0.878
